# Values joined by “and” are separate entries in the source; they are usually repeats but may differ in a detail not shown here. Identical values can stand only once. The campaign covered roughly 5,500 compounds. About 2,000 (36%) were called active. Inconclusive results (about 18%) are left out. The list shows a part of the results. Values without a mark were called inactive. Cut-off read from the data, not from the text of the source: active = normalized growth mostly below about 0.91 (no sharp cut-off); inconclusive = no clear call, values can overlap the other calls; inactive = mostly above about 0.92.
# Assay: chemical genetic growth profiling, strain panel (AID 1159580);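 note: tested at 20 µM; growth read once vehicle control cultures reached saturation at 30 °C; 1 = growth at the plate median or of vehicle wells; lower values mean less growth of the strain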
# Conditions: growth OD
smiles,measurement,setting,value
O=C(O)c1cccnc1Nc1cccc(C(F)(F)F)c1,normalized growth,"S. cerevisiae deletion strains, locus YAL013W, strain DEP1, active compounds read low",0.97
same,normalized growth,"S. cerevisiae deletion strains, locus YAL040C, strain CLN3, active compounds read low",1.02
same,normalized growth,"S. cerevisiae deletion strains, locus YBR021W, strain FUR4, active compounds read low",0.922
same,normalized growth,"S. cerevisiae deletion strains, locus YBR229C, strain ROT2, active compounds read low",0.964
same,normalized growth,"S. cerevisiae deletion strains, locus YCL029C, strain bik1, active compounds read low",0.944
same,normalized growth,"S. cerevisiae deletion strains, locus YCL061C, strain MRC1 (second series), active compounds read low",1
same,normalized growth,"S. cerevisiae deletion strains, locus YDL035C, strain GPR1, active compounds read low",0.984
same,normalized growth,"S. cerevisiae deletion strains, locus YDL074C, strain BRE1, active compounds read low",0.999
same,normalized growth,"S. cerevisiae deletion strains, locus YDL101C, strain DUN1, active compounds read low",0.981
same,normalized growth,"S. cerevisiae deletion strains, locus YDL134C, strain PPH21, active compounds read low",0.946
same,normalized growth,"S. cerevisiae deletion strains, locus YDL185W, strain tfp1, active compounds read low",0.896 (active)
same,normalized growth,"S. cerevisiae deletion strains, locus YDL192W, strain arf1, active compounds read low",0.942
same,normalized growth,"S. cerevisiae deletion strains, locus YDR101C, strain arx1, active compounds read low",0.967
same,normalized growth,"S. cerevisiae deletion strains, locus YDR150W, strain NUM1, active compounds read low",0.975
same,normalized growth,"S. cerevisiae deletion strains, locus YDR162C, strain NBP2, active compounds read low",0.968
same,normalized growth,"S. cerevisiae deletion strains, locus YDR318W, strain mcm21, active compounds read low",0.953
same,normalized growth,"S. cerevisiae deletion strains, locus YDR363W, strain ESC2, active compounds read low",1
same,normalized growth,"S. cerevisiae deletion strains, locus YDR388W, active compounds read low",0.941
same,normalized growth,"S. cerevisiae deletion strains, locus YDR502C, strain sam2, active compounds read low",0.963
same,normalized growth,"S. cerevisiae deletion strains, locus YEL061C, strain CIN8, active compounds read low",0.972
same,normalized growth,"S. cerevisiae deletion strains, locus YER002W, strain NOP16, active compounds read low",0.973
same,normalized growth,"S. cerevisiae deletion strains, locus YER110C, active compounds read low",0.954
same,normalized growth,"S. cerevisiae deletion strains, locus YER155C, strain BEM2, active compounds read low",0.931
same,normalized growth,"S. cerevisiae deletion strains, locus YER167W, strain BCK2, active compounds read low",0.957
same,normalized growth,"S. cerevisiae deletion strains, locus YGL078C, strain dbp3, active compounds read low",0.943
same,normalized growth,"S. cerevisiae deletion strains, locus YGL086W, strain mad1, active compounds read low",0.963
same,normalized growth,"S. cerevisiae deletion strains, locus YGL248W, strain PDE1, active compounds read low",0.989
same,normalized growth,"S. cerevisiae deletion strains, locus YGR135W, strain pre9, active compounds read low",0.95
same,normalized growth,"S. cerevisiae deletion strains, locus YGR229C, strain SMI1, active compounds read low",0.978
same,normalized growth,"S. cerevisiae deletion strains, locus YGR252W, strain gcn5, active compounds read low",0.911
same,normalized growth,"S. cerevisiae deletion strains, locus YHR030C, strain SLT2, active compounds read low",0.949
same,normalized growth,"S. cerevisiae deletion strains, locus YHR079C, strain IRE1 (second series), active compounds read low",0.942
same,normalized growth,"S. cerevisiae deletion strains, locus YHR094C, strain hxt1, active compounds read low",0.941
same,normalized growth,"S. cerevisiae deletion strains, locus YHR129C, strain ARP1, active compounds read low",0.953
same,normalized growth,"S. cerevisiae deletion strains, locus YHR200W, strain rpn10, active compounds read low",0.945
same,normalized growth,"S. cerevisiae deletion strains, locus YIL066C, strain RNR3, active compounds read low",0.973
same,normalized growth,"S. cerevisiae deletion strains, locus YIL073C, strain SPO22, active compounds read low",0.954
same,normalized growth,"S. cerevisiae deletion strains, locus YIL125W, strain kgd1, active compounds read low",0.919 (active)
same,normalized growth,"S. cerevisiae deletion strains, locus YIR030C, strain dcg1, active compounds read low",0.939
same,normalized growth,"S. cerevisiae deletion strains, locus YJL095W, strain BCK1, active compounds read low",0.996
same,normalized growth,"S. cerevisiae deletion strains, locus YJL134W, strain LCB3, active compounds read low",0.953
same,normalized growth,"S. cerevisiae deletion strains, locus YJL168C, strain set2, active compounds read low",0.941
same,normalized growth,"S. cerevisiae deletion strains, locus YJL187C, strain SWE1 (second series), active compounds read low",1
same,normalized growth,"S. cerevisiae deletion strains, locus YJR043C, strain POL32, active compounds read low",0.991
same,normalized growth,"S. cerevisiae deletion strains, locus YJR075W, strain HOC1, active compounds read low",0.981 and 1.02
same,normalized growth,"S. cerevisiae deletion strains, locus YKL009W, strain mrt4, active compounds read low",0.944
same,normalized growth,"S. cerevisiae deletion strains, locus YKL068W, active compounds read low",0.912 (active)
same,normalized growth,"S. cerevisiae deletion strains, locus YKL085W, strain MDH1 (second series), active compounds read low",0.916 (active)
same,normalized growth,"S. cerevisiae deletion strains, locus YKL085W, strain MDH1, active compounds read low",0.916 (active)
same,normalized growth,"S. cerevisiae deletion strains, locus YKL190W, strain CNB1, active compounds read low",0.979
same,normalized growth,"S. cerevisiae deletion strains, locus YKR001C, strain vps1, active compounds read low",0.949
same,normalized growth,"S. cerevisiae deletion strains, locus YLR039C, strain RIC1, active compounds read low",0.966
same,normalized growth,"S. cerevisiae deletion strains, locus YLR058C, strain SHM2, active compounds read low",0.969
same,normalized growth,"S. cerevisiae deletion strains, locus YLR102C, strain apc9, active compounds read low",0.938
same,normalized growth,"S. cerevisiae deletion strains, locus YLR262C, strain YPT6, active compounds read low",0.975
same,normalized growth,"S. cerevisiae deletion strains, locus YLR268W, strain sec22, active compounds read low",0.978
same,normalized growth,"S. cerevisiae deletion strains, locus YLR330W, strain CHS5, active compounds read low",0.943
same,normalized growth,"S. cerevisiae deletion strains, locus YLR342W, strain FKS1 (second series), active compounds read low",0.936
same,normalized growth,"S. cerevisiae deletion strains, locus YLR371W, strain rom2, active compounds read low",0.951
same,normalized growth,"S. cerevisiae deletion strains, locus YLR418C, strain cdc73, active compounds read low",0.909
same,normalized growth,"S. cerevisiae deletion strains, locus YML016C, strain PPZ1, active compounds read low",0.967
same,normalized growth,"S. cerevisiae deletion strains, locus YML032C, strain rad52, active compounds read low",0.966
same,normalized growth,"S. cerevisiae deletion strains, locus YML124C, strain tub3, active compounds read low",0.933 (active)
same,normalized growth,"S. cerevisiae deletion strains, locus YMR078C, strain ctf18, active compounds read low",0.945
same,normalized growth,"S. cerevisiae deletion strains, locus YMR223W, strain ubp8, active compounds read low",0.958
same,normalized growth,"S. cerevisiae deletion strains, locus YMR263W, strain SAP30, active compounds read low",0.973
same,normalized growth,"S. cerevisiae deletion strains, locus YMR307W, strain GAS1, active compounds read low",0.881
same,normalized growth,"S. cerevisiae deletion strains, locus YNL067W, strain RPL9B, active compounds read low",1.02
same,normalized growth,"S. cerevisiae deletion strains, locus YNL153C, strain GIM3, active compounds read low",0.991
same,normalized growth,"S. cerevisiae deletion strains, locus YNL175C, strain NOP13, active compounds read low",0.981
same,normalized growth,"S. cerevisiae deletion strains, locus YNL197C, strain WHI3, active compounds read low",1
same,normalized growth,"S. cerevisiae deletion strains, locus YNL224C, strain SQS1, active compounds read low",0.969
same,normalized growth,"S. cerevisiae deletion strains, locus YNL233W, strain BNI4, active compounds read low",0.988
same,normalized growth,"S. cerevisiae deletion strains, locus YNL250W, strain rad50, active compounds read low",0.9
same,normalized growth,"S. cerevisiae deletion strains, locus YNL271C, strain bni1, active compounds read low",0.916 (active)
same,normalized growth,"S. cerevisiae deletion strains, locus YNL298W, strain CLA4, active compounds read low",0.942
same,normalized growth,"S. cerevisiae deletion strains, locus YNL307C, strain MCK1, active compounds read low",0.937
same,normalized growth,"S. cerevisiae deletion strains, locus YNL322C, strain KRE1, active compounds read low",0.969 and 1.02
same,normalized growth,"S. cerevisiae deletion strains, locus YNR052C, strain pop2, active compounds read low",0.949
same,normalized growth,"S. cerevisiae deletion strains, locus YOL006C, strain TOP1, active compounds read low",0.99
same,normalized growth,"S. cerevisiae deletion strains, locus YOL012C, strain htz1",1.13
same,normalized growth,"S. cerevisiae deletion strains, locus YOL147C, strain pex11, active compounds read low",0.935
same,normalized growth,"S. cerevisiae deletion strains, locus YOR061W, strain CKA2, active compounds read low",0.974
same,normalized growth,"S. cerevisiae deletion strains, locus YOR069W, strain VPS5, active compounds read low",0.956
same,normalized growth,"S. cerevisiae deletion strains, locus YOR083W, strain WHI5 (second series), active compounds read low",0.992
same,normalized growth,"S. cerevisiae deletion strains, locus YOR136W, strain idh2, active compounds read low",0.98
same,normalized growth,"S. cerevisiae deletion strains, locus YOR144C, strain elg1, active compounds read low",0.944
same,normalized growth,"S. cerevisiae deletion strains, locus YOR184W, strain ser1, active compounds read low",0.968
same,normalized growth,"S. cerevisiae deletion strains, locus YOR316C, strain cot1, active compounds read low",0.931
same,normalized growth,"S. cerevisiae deletion strains, locus YPL055C, strain LGE1, active compounds read low",1.04 and 1.01
same,normalized growth,"S. cerevisiae deletion strains, locus YPR119W, strain clb2, active compounds read low",0.934
same,normalized growth,"S. cerevisiae deletion strains, locus YPR141C, strain kar3, active compounds read low",0.895 (active)
same,normalized growth,"S. cerevisiae deletion strains, locus YPR163C, strain tif3, active compounds read low",0.95
same,normalized growth,"S. cerevisiae deletion strains, locus YPR167C, strain met16, active compounds read low",0.938
same,normalized growth,"S. cerevisiae deletion strains, strain wtn01, active compounds read low",0.957
same,normalized growth,"S. cerevisiae strains, strain wild type, active compounds read low",0.981
